# Assays:
# [1] = biological target: T1, Ephrin type-B receptor 1 (Homo sapiens) (UniProt P54762); settings: at 10 µM
# T1 sequence (whole entry): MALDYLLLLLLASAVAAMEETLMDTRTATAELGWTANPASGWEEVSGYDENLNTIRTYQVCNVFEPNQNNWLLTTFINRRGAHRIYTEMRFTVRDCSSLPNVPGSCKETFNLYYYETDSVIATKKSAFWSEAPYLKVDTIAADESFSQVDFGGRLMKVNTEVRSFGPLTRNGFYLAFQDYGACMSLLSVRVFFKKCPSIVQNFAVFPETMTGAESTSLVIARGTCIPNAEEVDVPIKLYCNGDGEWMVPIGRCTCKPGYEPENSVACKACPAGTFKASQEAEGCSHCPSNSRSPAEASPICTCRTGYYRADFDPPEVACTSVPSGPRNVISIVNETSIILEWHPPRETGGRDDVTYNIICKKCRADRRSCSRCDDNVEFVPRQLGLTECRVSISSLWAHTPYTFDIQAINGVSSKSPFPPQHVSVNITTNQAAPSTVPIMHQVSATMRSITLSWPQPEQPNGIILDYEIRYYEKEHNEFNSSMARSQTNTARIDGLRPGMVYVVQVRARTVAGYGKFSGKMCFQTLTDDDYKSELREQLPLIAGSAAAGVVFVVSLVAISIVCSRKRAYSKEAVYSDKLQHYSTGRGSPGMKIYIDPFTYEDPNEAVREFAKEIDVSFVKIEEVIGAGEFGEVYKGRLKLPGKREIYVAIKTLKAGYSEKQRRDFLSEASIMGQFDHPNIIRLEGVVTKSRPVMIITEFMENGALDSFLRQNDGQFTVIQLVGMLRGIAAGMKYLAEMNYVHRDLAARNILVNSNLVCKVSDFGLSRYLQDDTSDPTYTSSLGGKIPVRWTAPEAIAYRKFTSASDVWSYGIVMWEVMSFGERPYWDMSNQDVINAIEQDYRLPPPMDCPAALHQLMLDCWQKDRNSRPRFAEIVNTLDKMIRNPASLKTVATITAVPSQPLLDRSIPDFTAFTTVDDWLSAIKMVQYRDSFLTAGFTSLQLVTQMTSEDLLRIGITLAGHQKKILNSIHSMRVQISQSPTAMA
# [2] = biological target: T2, Ephrin type-B receptor 2 (Homo sapiens) (UniProt P29323); settings: at 1 µM
# T2 sequence (whole entry): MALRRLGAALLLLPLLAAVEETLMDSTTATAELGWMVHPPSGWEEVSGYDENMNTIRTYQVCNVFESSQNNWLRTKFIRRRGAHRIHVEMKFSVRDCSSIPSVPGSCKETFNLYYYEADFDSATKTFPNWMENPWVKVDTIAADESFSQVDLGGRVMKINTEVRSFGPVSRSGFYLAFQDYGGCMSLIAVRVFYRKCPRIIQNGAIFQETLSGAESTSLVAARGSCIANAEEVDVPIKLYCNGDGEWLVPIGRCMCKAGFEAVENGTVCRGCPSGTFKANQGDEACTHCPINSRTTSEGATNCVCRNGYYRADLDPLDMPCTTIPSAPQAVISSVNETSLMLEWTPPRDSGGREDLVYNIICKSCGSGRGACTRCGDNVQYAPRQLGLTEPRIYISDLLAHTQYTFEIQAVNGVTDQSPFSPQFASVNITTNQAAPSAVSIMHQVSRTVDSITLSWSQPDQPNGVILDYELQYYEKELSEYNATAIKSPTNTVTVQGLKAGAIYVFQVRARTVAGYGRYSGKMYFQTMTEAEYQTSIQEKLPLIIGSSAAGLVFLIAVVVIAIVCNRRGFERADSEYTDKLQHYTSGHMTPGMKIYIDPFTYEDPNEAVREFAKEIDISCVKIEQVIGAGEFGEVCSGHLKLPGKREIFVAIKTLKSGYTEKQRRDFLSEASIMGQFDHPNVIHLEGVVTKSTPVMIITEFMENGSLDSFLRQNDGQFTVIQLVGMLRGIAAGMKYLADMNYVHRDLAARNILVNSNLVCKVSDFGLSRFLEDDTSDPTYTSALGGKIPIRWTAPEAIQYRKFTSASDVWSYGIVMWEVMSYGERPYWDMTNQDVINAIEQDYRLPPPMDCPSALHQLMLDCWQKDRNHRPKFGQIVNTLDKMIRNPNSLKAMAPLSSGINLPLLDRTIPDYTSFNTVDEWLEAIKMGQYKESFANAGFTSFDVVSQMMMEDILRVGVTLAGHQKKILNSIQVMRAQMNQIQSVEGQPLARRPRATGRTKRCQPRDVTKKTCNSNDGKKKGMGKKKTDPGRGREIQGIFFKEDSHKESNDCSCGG
# [3] = biological target: T2, Ephrin type-B receptor 2 (Homo sapiens); settings: at 10 µM
# [4] = biological target: T3, Ephrin type-B receptor 3 (Homo sapiens) (UniProt P54753); settings: at 1 µM
# T3 sequence (whole entry): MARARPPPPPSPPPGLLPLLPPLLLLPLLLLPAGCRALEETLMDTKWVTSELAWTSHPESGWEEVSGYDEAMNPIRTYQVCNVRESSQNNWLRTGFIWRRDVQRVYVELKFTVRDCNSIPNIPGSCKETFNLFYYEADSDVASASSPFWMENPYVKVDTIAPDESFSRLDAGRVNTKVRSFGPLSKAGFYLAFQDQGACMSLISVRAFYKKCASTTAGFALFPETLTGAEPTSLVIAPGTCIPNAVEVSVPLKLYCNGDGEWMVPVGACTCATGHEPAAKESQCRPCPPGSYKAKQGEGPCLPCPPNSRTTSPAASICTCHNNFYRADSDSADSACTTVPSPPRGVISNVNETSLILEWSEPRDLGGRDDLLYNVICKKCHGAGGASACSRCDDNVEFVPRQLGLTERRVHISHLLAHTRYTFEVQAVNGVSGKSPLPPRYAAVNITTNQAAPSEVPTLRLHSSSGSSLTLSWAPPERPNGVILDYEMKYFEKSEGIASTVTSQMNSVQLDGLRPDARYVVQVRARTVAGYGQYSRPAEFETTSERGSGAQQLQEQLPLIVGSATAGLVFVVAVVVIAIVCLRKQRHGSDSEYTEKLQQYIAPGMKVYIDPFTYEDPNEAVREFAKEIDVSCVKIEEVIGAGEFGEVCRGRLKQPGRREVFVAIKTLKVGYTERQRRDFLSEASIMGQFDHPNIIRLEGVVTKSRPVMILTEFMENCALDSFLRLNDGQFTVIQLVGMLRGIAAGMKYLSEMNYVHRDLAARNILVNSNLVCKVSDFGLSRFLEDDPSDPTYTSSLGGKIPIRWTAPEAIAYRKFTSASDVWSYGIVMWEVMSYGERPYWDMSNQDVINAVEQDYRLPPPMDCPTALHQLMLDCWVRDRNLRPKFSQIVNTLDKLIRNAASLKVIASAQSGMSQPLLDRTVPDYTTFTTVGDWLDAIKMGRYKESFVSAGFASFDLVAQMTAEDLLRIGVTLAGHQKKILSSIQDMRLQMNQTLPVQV
# [5] = biological target: T3, Ephrin type-B receptor 3 (Homo sapiens); settings: at 10 µM
# [6] = biological target: T4, Ephrin type-B receptor 4 (Homo sapiens) (UniProt P54760); settings: at 1 µM
# T4 sequence (whole entry): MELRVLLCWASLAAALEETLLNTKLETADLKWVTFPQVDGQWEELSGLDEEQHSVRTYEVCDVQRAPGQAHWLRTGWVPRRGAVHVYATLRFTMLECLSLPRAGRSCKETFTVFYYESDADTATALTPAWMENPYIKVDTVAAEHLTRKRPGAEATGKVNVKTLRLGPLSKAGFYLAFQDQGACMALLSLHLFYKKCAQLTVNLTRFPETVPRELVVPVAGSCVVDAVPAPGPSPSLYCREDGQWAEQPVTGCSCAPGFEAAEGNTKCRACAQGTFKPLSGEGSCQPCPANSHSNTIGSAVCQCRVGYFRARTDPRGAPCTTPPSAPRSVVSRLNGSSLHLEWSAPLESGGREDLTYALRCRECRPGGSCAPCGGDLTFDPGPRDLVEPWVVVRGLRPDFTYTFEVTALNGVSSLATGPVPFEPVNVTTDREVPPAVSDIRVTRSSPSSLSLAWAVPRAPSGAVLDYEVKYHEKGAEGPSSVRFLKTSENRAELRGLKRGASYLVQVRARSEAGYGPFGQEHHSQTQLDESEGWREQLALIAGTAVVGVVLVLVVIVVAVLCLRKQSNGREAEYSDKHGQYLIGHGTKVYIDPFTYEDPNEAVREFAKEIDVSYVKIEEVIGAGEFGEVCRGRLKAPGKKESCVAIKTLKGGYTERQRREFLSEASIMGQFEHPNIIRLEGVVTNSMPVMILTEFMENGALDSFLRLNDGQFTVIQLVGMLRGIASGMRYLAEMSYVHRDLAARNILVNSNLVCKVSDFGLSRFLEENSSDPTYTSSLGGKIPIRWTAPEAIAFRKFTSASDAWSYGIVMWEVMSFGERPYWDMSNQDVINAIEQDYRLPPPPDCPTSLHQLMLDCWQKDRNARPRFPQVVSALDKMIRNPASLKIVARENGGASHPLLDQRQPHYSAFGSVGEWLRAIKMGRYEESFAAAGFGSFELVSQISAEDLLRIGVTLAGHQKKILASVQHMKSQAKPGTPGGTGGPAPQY
# [7] = biological target: T4, Ephrin type-B receptor 4 (Homo sapiens); settings: at 10 µM
# [8] = biological target: Receptor tyrosine-protein kinase erbB-4 (Homo sapiens) (UniProt Q15303); settings: at 1 µM
# [9] = biological target: Receptor tyrosine-protein kinase erbB-4 (Homo sapiens) (UniProt Q15303); settings: at 10 µM
# [10] = biological target: Focal adhesion kinase 1 (Homo sapiens) (UniProt Q05397); settings: at 1 µM
# Sequence of Focal adhesion kinase 1 (Homo sapiens) (Q05397 2-1052 limits assumed): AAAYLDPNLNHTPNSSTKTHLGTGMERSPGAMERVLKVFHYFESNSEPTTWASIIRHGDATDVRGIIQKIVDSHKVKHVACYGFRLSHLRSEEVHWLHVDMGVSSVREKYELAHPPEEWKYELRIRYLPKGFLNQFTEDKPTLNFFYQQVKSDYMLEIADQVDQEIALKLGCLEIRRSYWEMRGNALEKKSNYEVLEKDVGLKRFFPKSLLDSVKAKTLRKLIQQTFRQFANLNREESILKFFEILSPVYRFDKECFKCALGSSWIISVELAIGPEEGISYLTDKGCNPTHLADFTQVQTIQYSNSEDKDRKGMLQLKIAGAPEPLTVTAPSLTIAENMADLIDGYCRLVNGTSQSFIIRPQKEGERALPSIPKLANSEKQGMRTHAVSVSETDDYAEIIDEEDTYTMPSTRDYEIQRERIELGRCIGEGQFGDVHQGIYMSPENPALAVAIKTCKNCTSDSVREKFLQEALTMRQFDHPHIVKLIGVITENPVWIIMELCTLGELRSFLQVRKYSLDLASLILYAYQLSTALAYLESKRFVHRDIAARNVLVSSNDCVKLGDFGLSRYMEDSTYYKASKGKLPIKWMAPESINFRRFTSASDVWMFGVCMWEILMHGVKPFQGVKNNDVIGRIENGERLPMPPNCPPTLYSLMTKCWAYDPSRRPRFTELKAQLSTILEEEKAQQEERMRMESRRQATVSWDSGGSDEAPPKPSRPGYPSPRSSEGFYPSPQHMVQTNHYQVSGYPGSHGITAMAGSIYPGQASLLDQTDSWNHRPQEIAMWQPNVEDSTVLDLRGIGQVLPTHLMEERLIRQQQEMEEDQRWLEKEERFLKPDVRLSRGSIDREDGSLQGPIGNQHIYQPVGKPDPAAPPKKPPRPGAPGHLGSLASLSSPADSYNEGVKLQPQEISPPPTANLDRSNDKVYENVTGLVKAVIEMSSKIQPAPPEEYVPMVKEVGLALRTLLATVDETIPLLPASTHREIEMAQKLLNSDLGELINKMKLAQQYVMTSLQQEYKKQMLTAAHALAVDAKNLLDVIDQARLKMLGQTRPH
# Sequence of Receptor tyrosine-protein kinase erbB-4 (Homo sapiens) (Q15303 whole entry): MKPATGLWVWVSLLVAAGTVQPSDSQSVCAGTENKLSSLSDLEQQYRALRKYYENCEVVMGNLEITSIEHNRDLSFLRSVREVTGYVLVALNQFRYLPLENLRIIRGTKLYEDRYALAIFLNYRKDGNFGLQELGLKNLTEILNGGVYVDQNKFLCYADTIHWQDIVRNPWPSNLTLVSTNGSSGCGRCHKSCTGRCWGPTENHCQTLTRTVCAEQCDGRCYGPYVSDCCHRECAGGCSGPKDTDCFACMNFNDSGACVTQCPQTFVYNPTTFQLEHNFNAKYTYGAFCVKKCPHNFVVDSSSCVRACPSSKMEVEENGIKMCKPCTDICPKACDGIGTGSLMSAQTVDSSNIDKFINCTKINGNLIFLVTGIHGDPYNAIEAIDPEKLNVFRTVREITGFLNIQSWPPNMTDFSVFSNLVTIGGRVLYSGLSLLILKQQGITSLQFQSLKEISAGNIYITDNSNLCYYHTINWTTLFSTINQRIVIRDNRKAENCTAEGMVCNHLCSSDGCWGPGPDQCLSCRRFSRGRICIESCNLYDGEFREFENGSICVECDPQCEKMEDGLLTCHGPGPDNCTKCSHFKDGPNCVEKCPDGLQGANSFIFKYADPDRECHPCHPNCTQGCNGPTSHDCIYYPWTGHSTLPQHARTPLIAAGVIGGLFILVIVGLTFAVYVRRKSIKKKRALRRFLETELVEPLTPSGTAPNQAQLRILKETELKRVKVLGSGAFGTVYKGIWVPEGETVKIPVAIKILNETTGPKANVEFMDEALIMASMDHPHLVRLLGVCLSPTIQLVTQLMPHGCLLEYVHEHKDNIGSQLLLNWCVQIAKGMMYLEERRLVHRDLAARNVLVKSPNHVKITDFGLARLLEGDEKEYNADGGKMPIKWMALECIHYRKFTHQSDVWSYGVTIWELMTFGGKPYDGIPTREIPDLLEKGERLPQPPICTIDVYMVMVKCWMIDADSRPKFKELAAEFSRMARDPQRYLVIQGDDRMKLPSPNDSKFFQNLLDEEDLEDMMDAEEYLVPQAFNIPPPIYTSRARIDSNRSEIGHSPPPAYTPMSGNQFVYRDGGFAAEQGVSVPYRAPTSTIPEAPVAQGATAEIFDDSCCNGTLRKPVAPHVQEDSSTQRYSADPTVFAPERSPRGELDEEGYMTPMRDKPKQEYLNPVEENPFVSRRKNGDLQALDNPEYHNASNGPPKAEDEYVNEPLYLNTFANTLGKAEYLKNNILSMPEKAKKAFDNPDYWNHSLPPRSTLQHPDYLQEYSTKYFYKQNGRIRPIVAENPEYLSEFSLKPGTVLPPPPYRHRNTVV
compound,measurement,setting,value
Cc1nc(-c2ccccc2)c(-c2ccncc2)o1,residual activity,[1],55%
same,residual activity,[2],36%
same,residual activity,[3],31%
same,residual activity,[4],126% (inactive)
same,residual activity,[5],107%
same,residual activity,[6],105%
same,residual activity,[7],79%
same,residual activity,[8],118%
same,residual activity,[9],110%
same,residual activity,[10],111%

# From ChEMBL document CHEMBL2218924, “A broad activity screen in support of a chemogenomic map for kinase signalling research and drug discovery” (Biochem J, 2013)
